Measured values taken from PubChem BioAssay AID493191 (Broad Institute, 2011).
Among all 1,300 compounds or so, about 330 (25%) were called active. Only a sample is shown. Potency and affinity values are given separately. A number with no mark means an inactive call. How the calls were made is not given here.

Experiment: MALME3 melanoma cell viability loss, dose response, orthogonal assay for MITF inhibitor project, CellTiter-Glo, cherry-picked (AID 493191)
Details: CellTiter-Glo luminescence, 24 h; series mostly up to 35 µM; activity change, negative = inhibition: at the top concentration

| SMILES | activity change, negative = inhibition |
| --- | --- |
| O=C(Nc1ccccc1F)C(=O)Nc1cccc2ccccc12 | -0.168% |
| Cc1ccc2oc(C(Cl)(Cl)Cl)cc(=O)c2c1 | -14.9% |
| O=C(CCl)Nc1cccc(S(=O)(=O)NC2=NCCCCC2)c1 | -33% |
| O=C(CSc1nnnn1-c1ccc(O)cc1)Nc1cccc(S(=O)(=O)N2CCCC2)c1 | -6.31% |
| COc1cccc(N2CCN(C(=O)c3ccc(CS(=O)c4ccccc4Cl)o3)CC2)c1 (configuration not stated) | 0.783% |
| COc1ccc(C(=O)Nc2nc3ccc(OC)cc3s2)cc1 | 2.29% |
| CC1CCN(c2nc3ccc(C(=O)O)cc3s2)CC1 | -11.3% |
| O=C(c1ccc(F)cc1)N1CCC(c2ccccc2)C1 (configuration not stated) | 6.87% |
| CC(C)c1nnc(NC(=O)CCC2CCCCC2)s1 | -0.152% |
| COc1ccc2oc(=O)c(C(=O)Nc3ccccc3C)cc2c1 | -4.46% |
| c1ccc(OCc2nn3c(-c4ccccn4)nnc3s2)cc1 | 4.41% |
| Cc1ccc(-c2c[n+](Cc3ccc(Cl)cc3)c3n2CCC3)cc1 | -11.4% |
| COc1ccc(-c2c[n+](CC(=O)OC3CC(C)CCC3C(C)C)c3n2CCC3)cc1 (configuration not stated) | -48.5% |
| COc1ccc(N/N=C/c2c(C(=O)O)ccc3ccccc23)cc1 | -11.4% |
| Cc1ccc(COc2ccc(C)nc2[N+](=O)[O-])cc1 | 9.51% |
| CCc1cc(C=NC2CCCCC2)c(O)s1 | 2.76% |
| O=[N+]([O-])c1cc(Cl)cc(/C=N\Nc2ccccn2)c1O | -43.7% |
| COc1cc2c(c(OC)c1OC)-c1ccc(N(C)CC(OC)OC)c(=O)cc1[C@@H](NC(C)=O)CC2 | 20.4% |
| Cc1cc(N2CCOCC2)ccc1/C=C\[N+](=O)[O-] | -48.4% |
| O=C(Nc1ccc(Cl)cc1)C1C2CCCCC21 (configuration not stated) | -0.186% |
| COc1ccc(C(=O)NC(=O)Nc2cc(C)ccn2)cc1 | -25.7% |
| N/C(=N\OC(=O)c1ccccc1)c1ccccn1 | -32.2% |
| COCc1cc(C)nc2sc(C(=O)Nc3cccc(OC)c3)c(N)c12 | 6.83% |
| Cc1cccc2sc(N(CCCN(C)C)C(=O)c3nc4ccccc4s3)nc12 | -22.2% |

| SMILES | activity change, negative = inhibition |
| --- | --- |
| CCC(=O)OCCNc1cc(Sc2nc3ccccc3[nH]2)c2nonc2c1[N+](=O)[O-] | -44.7% |
| O=[N+]([O-])c1c(NCCCO)cc(Sc2ccc(Cl)cc2)c2nonc12 | -28.4% |
| CC(=O)OCCCNc1cc(Sc2ccc(Cl)cc2)c2nonc2c1[N+](=O)[O-] | -45.4% |
| O=C(Nc1ccccc1F)c1ccc2c(c1)OCO2 | -14.2% |
| COc1cccc(-c2nnc3n2N=C(C(C)(C)C)CS3)c1 | 1.74% |
| Cc1ccc(C2=NN(C(=O)CCl)C(c3cccs3)C2)o1 (configuration not stated) | -27.1% |
| C=C1C(=O)C=C[C@]2(C)C[C@@H]3OC(=O)[C@](C)(O)[C@H]3C[C@@H]12 | -38.6% |
| CNc1oc(/C=C/c2cccc(OC)c2)nc1C#N | -4.03% |
| CCCN1C(=O)c2ccc(C(=O)Nc3cc(C)ccc3O)cc2C1=O | -17.9% |
| NNC(=O)c1cc2ccccc2cc1O | -15% |
| CCn1c(=O)c(C(=O)NCc2ccccc2Cl)c(O)c2ccccc21 | -5.21% |
| Cn1c(=O)c([N+](=O)[O-])c(-n2ccnc2)c2ccccc21 | 3.26% |
| COc1cc([N+](=O)[O-])cc(/C=N/NC(=O)c2ccc(NC(=O)c3ccc(C)cc3)cc2)c1O | -29.5% |
| CCOc1cc(NC(=O)CCl)c(OCC)cc1NC(=O)CCl | -11.9% |
| O=C(O)c1cccc(NC(=S)N/N=C/c2ccccn2)c1 | 0.21% |
| O=C(NC1CCCCC1)C(c1cccnc1)N(C(=O)CCl)c1ccc(F)cc1 (configuration not stated) | -45.1% |
| COc1cc(CN2CCC(C(N)=O)CC2)ccc1OCc1ccccc1 | -2.67% |
| COc1cc2c(cc1OC)C(C)N(S(=O)(=O)c1cnc(Cl)c(Cl)c1)CC2 (configuration not stated) | -24.5% |
| Cc1cc(C)c(C#N)c(SCc2nnc(-c3ccccc3)o2)n1 | 6.74% |
| O=C(NC1CCCCC1)c1cc2cc(Br)ccc2o1 | 8.76% |
| COc1cc2c(c(OC)c1OC)-c1ccc(OC)c(=O)cc1C(NC(C)=O)CC2 (configuration not stated) | 7.87% |
| O=C(C[n+]1cc(-c2ccc(F)cc2)n2c1CCC2)c1cccs1 | 8.22% |
| Cc1nc(SCC(=O)Nc2ccc(CN3CCCC3)cc2)c2c(C)c(C)sc2n1 | -48.9% |
| Cc1ccc2cc(NC(=O)Cc3ccccc3)ccc2n1 | -6.29% |

| SMILES | activity change, negative = inhibition |
| --- | --- |
| Cc1cccc(OCC(=O)Nc2cccc(O)c2)c1 | 4.34% |
| O=C(CCl)Nc1ccc(Sc2ccc(NC(=O)CCl)cc2)cc1 | -7.9% |
| O=C(CCl)Nc1ccc(-c2ccccc2)cc1 | -37.2% |
| COc1cccc(NC(=O)c2cc3ccccc3cc2OC)c1 | -22.4% |
| COc1ccc(-c2cc(-c3ccc(OC)c(OC)c3)n[nH]2)c(O)c1 | 2.12% |
| CCCOC(=O)c1ccc(NC(=O)C2CCCO2)cc1 (configuration not stated) | 11.7% |
| CC1=NC(=O)C(N=Nc2cccc(C(=O)O)c2)N1c1ccccc1 (configuration not stated) | 2.56% |
| Cc1ccc(-c2c[n+](Cc3ccc(Cl)c(Cl)c3)c3n2CCC3)cc1 | -44.3% |
| Cc1oc(=O)c(NC(=O)c2ccccc2)cc1C(=O)c1ccccc1 | 2.83% |
| Cc1cc(C)c2c(N)c(C(=O)N/N=C/c3ccccc3)sc2n1 | 7.24% |
| Cc1cc(C)c2nc3nc(C)cc(C)c3c(N)c2c1 | -10.5% |
| Cn1nnnc1Sc1ncnc2scc(-c3ccsc3)c12 | -2.32% |
| Cn1nnnc1Sc1ncnc2scc(-c3ccc(F)cc3)c12 | -30.6% |
| O=C(O)c1ccc(N/N=C/c2ccc(OC(=O)c3cccc(Cl)c3)cc2)cc1 | 4.66% |
| COc1ccccc1N1CCN(/N=C/c2cccc(Cl)c2)CC1 | 0.195% |
| CC(Oc1ccccc1)C(=O)Nc1nc(-c2ccccn2)cs1 (configuration not stated) | -20% |
| O=C(Nc1nc(-c2ccccn2)cs1)c1ccccc1-n1cnnn1 | -19.8% |
| COc1ccc(C(=O)/C=C/Nc2ccccn2)cc1 | -25.4% |
| Cc1cc(C(=O)Nc2cccc(C(=O)O)c2)oc1C | -4.21% |
| O=C(Nc1ccc2nn(-c3ccccc3)nc2c1)c1ccco1 | 6.65% |
| Cc1cccc(NC(=O)c2ccc([N+](=O)[O-])o2)c1C | -47.8% |
| Cc1nc2ccc(NC(=O)c3ccco3)cc2nc1C | 14.5% |
| COc1ccc(C(=O)Nc2ccc3c(c2)OCCO3)cc1Br | -6.9% |
| CC(C)[C@H](NC(=O)OC(C)(C)C)c1nnc(S(=O)(=O)Cc2c(F)cccc2Cl)o1 | -37.9% |

| SMILES | activity change, negative = inhibition |
| --- | --- |
| CCOc1ccc(C(=O)N2CCc3ccccc32)cc1 | 3.7% |
| N#C/C(=C\c1cccs1)C(=O)NCC1CCCO1 (configuration not stated) | 1.37% |
| CN1CCN(CCCOc2ccc(-c3ccccc3)cc2)CC1 | 9.29% |
| Cc1ccc2oc(=O)n(CCCOc3ccccc3)c2c1 | 2.92% |
| CN(C)Cc1c(O)ccc2c1O/C(=C\C=C\c1ccccc1)C2=O | 7.22% |
| Cc1ccccc1OCc1nc2c3cnn(C)c3ncn2n1 | -4.86% |
| CC(=O)NC1=C(N(C)C2CCS(=O)(=O)C2)C(=O)c2ccccc2C1=O (configuration not stated) | -22.3% |
| CCCCC1C(=O)N(c2ccccc2)N(c2ccc(O)cc2)C1=O (configuration not stated) | -3.31% |
| O=C(COc1ccc2c(c1)CCC2)N1CCc2ccccc21 | 3.34% |
| O=C(Nc1ccccc1)NN(C(=O)CCl)c1ccccc1 | -29.5% |
| O=C(CCl)N(c1ccccc1)C1CCS(=O)(=O)C1 (configuration not stated) | -45.5% |
| CN(C)c1ccc(/C=N/N2CCN(c3ccccn3)CC2)cc1 | -17.2% |
| Cc1ccc(NC(=O)C2CCN(S(=O)(=O)c3c(C)noc3/C=C/c3ccco3)CC2)nc1 | -29% |
| CCN=c1scc(-c2ccco2)n1/N=C/c1ccc(O)cc1 | 4.77% |
| Cc1ccc(C(CNS(=O)(=O)c2ccc(Br)cc2)N2CCN(C)CC2)cc1 (configuration not stated) | -14.8% |
| NC(=O)C1CCN(C2=C(NS(=O)(=O)c3ccc(Br)cc3)C(=O)c3ccccc3C2=O)CC1 | -17.1% |
| Cc1ccc(S(=O)(=O)Nc2cccc3cccnc23)cc1 | -32.9% |
| O=C(/C=C/c1ccc2c(c1)OCCO2)c1ccccc1 | -1.96% |
| O=C(NC1=NCCS1)c1ccc(Cl)c(Cl)c1 | 3.67% |
| CC(C)c1ccc(C(=O)Nc2cccnc2)cc1 | 7.79% |
| O=C(NCc1ccccc1)NC1(C(=O)Nc2ccc3c(c2)OCCO3)CCCCC1 | 10.7% |
| COc1ccc(-n2cc(-c3ccc(C)cc3)[n+]3c2SCC3)cc1 | -25.4% |
| COc1cc(SC)ccc1C(=O)Nc1nc(C)cs1 | -42.4% |
| O=C(CSc1nc2ccccc2[nH]1)c1ccc2c(c1)OCO2 | 3.26% |

| SMILES | activity change, negative = inhibition |
| --- | --- |
| O=C(Nc1ccc(Br)cc1)c1ccc2c(c1)OCO2 | 9.74% |
| Cc1cccc(NC(=O)c2cnn(-c3ccccc3)c2C)c1C | -1.17% |
| CCc1nc2oc3ccc(C)cc3c(=O)c2cc1C(=O)OC | -4.11% |
| O=C(N/N=C/C(Cl)=C\c1ccccc1)c1cccs1 | -8.54% |
| O=C(NCc1ccco1)c1nc2c(nnn2Cc2ccccc2Cl)c(=O)[nH]1 | -9.09% |
| CCOc1ccc(N=C(C)C2=C(O)c3ccccc3C2=O)cc1 | -2.1% |
| Nc1nnc(/C=C/c2ccccc2Cl)s1 | 2.68% |
| O=C(NCC1CCCO1)c1cc(-c2ccc(Cl)cc2Cl)on1 (configuration not stated) | -6.27% |
| CS/C(N)=N/N=C/c1ccc2c(c1)OCO2 | -7.25% |
| CN(C)c1nc(-c2ccccn2)nnc1-c1ccccc1 | -15.3% |
| O=C(/C=C/c1ccc(Cl)c([N+](=O)[O-])c1)c1ccc(O)cc1 | -28.2% |
| O=C(c1ccc(S(=O)(=O)Cc2ccccc2Cl)c([N+](=O)[O-])c1)N1CCN(c2ccccn2)CC1 | -1.04% |
| COc1ccc(/C=C2\SC(=S)N(CCCC(=O)NNC(=O)c3ccccc3O)C2=O)cc1 | -9.93% |
| N#C/C(=C(/O)CCl)c1nc2ccccc2[nH]1 | -37.4% |
| COc1ccc(O)c(/C=N/NC(=O)c2ccc(CSc3nc(C)cc(C)n3)cc2)c1 | -19.8% |
| COc1nc(NC2CCCCC2)nc(NC(C)(C)C)n1 | -24.6% |
| O=C(CCCc1ccccc1)Nc1cccc(C(=O)O)c1 | 0.114% |
| CCOC(=O)c1[nH]cnc1N=Nc1c(O)ccc2ccccc12 | -27.8% |
| O=C1N=C(N2CCOCC2)S/C1=C\C=C/c1ccccc1 | 3.9% |
| Cc1nc(-c2ccccn2)sc1C(=O)Nc1ccc(F)cc1F | 2.39% |
| O=C(O)c1cc(N/N=C/C(Cl)=C/c2ccccc2)ccc1Cl | 6.59% |
